# Assay outcomes deposited in PubChem BioAssay by National Center for Advancing Translational Sciences (NCATS).
# Hits are enriched below; roughly 19% of the tested compounds scored in any of these assays.
# IL1B secr inh: qHTS for Inhibitors of Inflammasome Signaling: IL-1-beta AlphaLISA Primary Screen; THP-1 LPS/ATP IL-1B secretion, AlphaLISA, 16 h; hits give low values; activity change, % at 57.5 µM; actives 4.7% (n = 360,000); AID 743279, 2014; in the data active = activity change below about -50%; inconclusive = mostly about -30% to -49%
#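 THP-1 cells pretreated 1 hr with compounds (up to 57.5 uM final), then stimulated with LPS (250 ng/mL final) plus ATP (1.25 mM final); secreted IL-1B measured by AlphaLISA after 16 hr, decreased signal indicating inhibition.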
# HT1080 IDH1KD tx: qHTS for induction of synthetic lethality in tumor cells producing 2HG: qHTS for the HT-1080-IDH1KD cell line. HT-1080 IDH1 knockdown viability, ATP luminescence, 48 h. actives 2% (n = 360,000). Potency, µM (series often up to 46.1 µM), for the others: at the top dose activity, negative = toxicity, actives largely listed as cytotoxic;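 note: potency is the fitted concentration of half-maximal effect; 0% = DMSO wells and -100% = cell-free medium wells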
#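 Knockdown cells (IDH1KD HT-1080) received compounds 2 h after plating at 750 cells/well and were kept 48 h at 37 °C in 5% FBS RPMI. A CellTiter-Glo luminescence read gave % activity for curve fitting.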
# DT40 TDP1 CPT: qHTS for Inhibitors of human tyrosyl-DNA phosphodiesterase 1 (TDP1): qHTS in cells in presence of CPT | chicken DT40 Tdp1-/-;hTDP1 cells + 20 nM CPT, ATP luminescence, 48 h | Potency, µM (series often up to 46.2 µM), without a hit: at the highest dose activity change, negative = growth inhibition, actives largely listed as inhibitors | actives 12% (n = 420,000) | AID 686979, 2013; note: potency is the fitted concentration of half-maximal effect; nearly all actives have a fitted effect of over 55% in size
#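 Cell growth measured by CellTiter-Glo luminescence after a minimum 48 h, 37 C compound exposure with 20 nM CPT in Tdp1-knockout DT40 cells stably expressing hTDP1, seeded 400/well; qHTS titration format.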
# ELG1 repair inh: qHTS screen for small molecules that inhibit ELG1-dependent DNA repair in human embryonic kidney (HEK293T) cells expressing luciferase-tagged ELG1 | Potency, µM (top dose mostly 46.1 µM), for inactives: at the highest dose activity change, negative = inhibition, most hits filed as inhibitors | actives 2.3% (n = 330,000) | HEK293T ELG1-luciferase reporter, luminescence, 16 h; DNA damage induced by 5-fluorouridine; note: potency is the fitted concentration of half-maximal effect; nearly all actives have a fitted effect of over 55% in size
#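 Quantitative HTS, concentration-response format. 2,000 cells/well co-treated with 5-fluorouridine and compound, 16 hr in 5% CO2 at 37 °C; ONE-Glo luminescence read after 30 min.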
# TDP1 cell noCPT: qHTS for Inhibitors of human tyrosyl-DNA phosphodiesterase 1 (TDP1): qHTS in cells in absence of CPT | Potency, µM (highest dose often 46.2 µM), for inactives: at the highest dose activity change, negative = growth inhibition, most hits filed as inhibitors | DT40 Tdp1-/- hTDP1 cells, no CPT, ATP luminescence, 48 h | actives 15% (n = 420,000); note: potency is the fitted concentration of half-maximal effect; nearly all actives have a fitted effect of over 55% in size
#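 Chicken DT40 Tdp1-/- cells stably complemented with human TDP1 were seeded at 400 cells/well with DMSO in place of 20 nM camptothecin. After compound pinning, cells grew at least 48 hr at 37 °C; viability read by CellTiter-Glo luminescence.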
# HT1080-NT tox: qHTS for induction of synthetic lethality in tumor cells producing 2HG: qHTS for the HT-1080-NT fibrosarcoma cell line. HT-1080-NT fibrosarcoma viability, CellTiter-Glo ATP luminescence, 48 h. Potency, µM (titrated, usually from 46.1 µM), for inactives: top-dose activity, negative = less viability, usual class: cytotoxic. actives 1.6% (n = 360,000);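 note: NT is the 2HG producing partner of a matched IDH1 knockdown line; potency is the fitted concentration of half-maximal effect; 0% = DMSO-treated cells and -100% = media-only wells without cells; nearly all actives have a fitted effect of over 55% in size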
#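 Viability of the 2HG-overproducing fibrosarcoma line after 48 hours of compound exposure at 37 degrees C was determined by luminescence with CellTiter-Glo, and concentration-effect curves were then fitted and categorized.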
# Starred values were filed as active, the others as inactive; u = inconclusive; x = no result shown; [ ] = dose if it differs, or a comment. Unless noted, calls come from the whole dose curve; as a rule, active = well fitted curve in the direction sought with a large enough effect; inconclusive = small, poorly fitted or top-dose-only effect, or another doubt; inactive = no such curve, though single readings can be large; an effect the other way counts as inactive or inconclusive. Unless noted, % is set by controls: 0 for no effect and ±100 for the full control effect.
SMILES,IL1B secr inh,HT1080 IDH1KD tx,DT40 TDP1 CPT,ELG1 repair inh,TDP1 cell noCPT,HT1080-NT tox
CCn1c(-c2ccccc2F)nc2cc(C(=O)N3CCCC(CO)C3)cc(NC(C)=O)c21 (stereo unspecified),x,x,0.9%,x,9.4%,x
N#Cc1cc(-c2ccccc2)nn1-c1ccccc1,16.2,6.7%,u,u,20.6µM*,1.4%
CC(C)(O)C#Cc1ccc(C(=O)NC(CCCNC(N)=O)C(=O)O)s1 (stereo unspecified),5.6,17.8%,1.7%,22.3%,-8.2%,20.2%
O=C(NCCc1ccc(C(F)(F)F)cc1)C1CC(=O)N(c2ccc3c(c2)OCCO3)C1 (stereo unspecified),21.0,-15.3%,u,-17.8%,20.6µM*,-1.8%[9.24 µM]
O=[N+]([O-])c1ccc(CN2CCN(c3nc4ccccc4s3)CC2)cc1,-18.2,0.0%,-7.1%,9.5%,-12.4%,2.3%
CSc1cccc(NC(=O)C2CCN(S(=O)(=O)c3ccc(F)cc3)CC2)c1,-2.2,u,u,x,20.6µM*,-28.1%
CC(=O)c1ccc(N2CCN(C(=O)c3cccs3)CC2)c(F)c1,-12.4,4.1%,u,u,u,4.1%
CN(C(=O)CC1C(=O)NCCN1Cc1ccccc1F)C1CCOCC1 (stereo unspecified),-3.4,0.5%,-0.5%,27.3%,1.8%,-0.9%
COC(=O)c1cnn(-c2ccc(C(=O)Nc3cccc(C(C)=O)c3)cc2)c1N,x,x,2.0%,x,5.1%,x
CC1=C(C(=O)N(C(C)C)C(C)C)CC(CC(=O)NC2CCCC2)C(=O)N1Cc1ccc(C(C)(C)C)cc1 (stereo unspecified),-68.1*,u,20.6µM*,x,23.1µM*,u
COc1ccc(C(c2nnnn2C2CCCCC2)N2CCN(C)CC2)c(OC)c1 (stereo unspecified),-3.0,-9.5%,-20.1%,14.9%,-20.4%,-3.8%
COc1ccc(C2=NN(CC(=O)NCCCN(C)c3ccccc3)C(=O)CC2)cc1,x,x,u,x,14.6µM*,x
Cc1cccc(OCCSc2nncn2C)c1,11.3,12.3%,u,u,-22.7%,17.9%
CCCCN1CCc2c1nc1ccc(Br)cc1c2N,-96.2*,u,u,-12.7%,23.1µM*,u
Cc1cc2nn(-c3cccc4ccccc34)nc2cc1NC(=O)c1cccs1,u,7.7%,23.1µM*,-8.0%,-72.4%,12.1%
Cn1cnnc1Sc1nc([N+](=O)[O-])nn1C,10.4,13.6%,-1.2%,-4.4%,6.3%,9.3%
CC(=O)C(Sc1nccc(-c2cccs2)n1)C(C)=O,-5.4,24.6%,u,u,18.4µM*,19.2%
COc1cc2c(c(OC)c1OC)-c1c(cc3c(c1O)OCO3)C[C@@H](C)[C@@H](C)C2,-3.8,-15.9%,23.1µM*,-0.4%,u,-27.4%
Cc1ccc(C(=O)N(C)CCOc2ccccc2)cc1S(=O)(=O)N1CCCCC1,0.0,-4.5%,18.4µM*,-12.0%,u,-6.6%
O=C(OCc1ccccc1)N1Cc2ccnnc2CC1c1ccccc1Br (stereo unspecified),-7.6,3.8%,u,x,u,-4.9%
Cc1cc(C)n2c(SCC(=O)Nc3cccc(S(N)(=O)=O)c3)nnc2n1,14.5,5.8%,1.7%,13.5%,-20.3%,9.9%
CC(=O)Nc1ccc(N2CCN(Cc3ccccc3F)CC2)cc1,-5.0,-6.3%,-9.7%,-2.7%,-15.8%,-12.6%
CC(C)(C)Cc1c(-c2ccc(C#N)cc2)nc2c(Cl)cc(C(F)(F)F)cn12,31.1,u,18.4µM*,x,u,u
Cc1ccc2cc3cc(C(=O)N4CCN(c5cccc(C(F)(F)F)c5)CC4)sc3nc2c1,x,x,2.4%,x,7.2%,x
Cn1c(Cl)cnc1C1CC(=O)c2cc(Cl)ccc2O1 (stereo unspecified),-95.1*,9.2µM*,4.11µM*,0.0%,2.59µM*,u
SMILES,IL1B secr inh,HT1080 IDH1KD tx,DT40 TDP1 CPT,ELG1 repair inh,TDP1 cell noCPT,HT1080-NT tox
COc1ccccc1N1C(=O)c2cccc3c(Cl)ccc(c23)C1=O,-21.4,5.5%,u,-23.6%,13µM*,2.6%
CCN(c1cccc(C)c1)S(=O)(=O)c1ccc(-n2cccn2)cc1,-13.8,-7.3%,u,11.4%,u,-15.2%
Cc1ccc(C2Nc3ccccc3NC3=C2C(=O)CC(C)(C)C3)c(O)c1 (stereo unspecified),7.2,-4.6%,-28.7%,2.7%,-29.5%,1.8%
COc1ccc(CCNC(=O)c2c(N)no[n+]2[O-])cc1OC,-18.4,5.4%,-1.4%,26.2%,-13.6%,-1.5%
O=C(O)CCc1c2ccc(=O)c(O)c-2oc2c(O)c(O)ccc12,x,x,-16.9%,x,-11.9%,x
COc1cccc(-c2nc(N3CCN(C)CC3)c3ccccc3n2)c1O,-98.2*,14.6µM*,-109.7%,0.0%,16.4µM*,-24.0%
Cc1c(C(C)(C)O)[nH]c2cc(C(F)(F)F)ccc12,43.1,4.8%,u,-5.2%,13µM*,1.7%
Cc1ccc(NS(=O)(=O)c2ccc(C(=O)NC3CCN(Cc4ccccc4)CC3)cc2)cc1,-93.5*,-25.9%,14.6µM*,u,14.6µM*,u
CC(C)c1ccc(C2CC(=O)Nc3cc4c(cc32)OCCO4)cc1 (stereo unspecified),x,x,u,x,29.1µM*,x
COc1ccccc1-c1cc(C(=O)Nc2c(C)nn(Cc3ccc(Cl)cc3)c2C)no1,x,x,20.6µM*,x,20.6µM*,x
CCOCCCNC(=O)C1CCN(c2nc3ccc(C)cc3[nH]2)CC1,x,x,0.5%,x,0.6%,x
O=[N+]([O-])c1ccc(COc2ccc(CN3CCCC3)cc2)cc1,-8.2,-1.3%,16.4µM*,x,18.4µM*,-0.7%
Cc1ccc(Nc2nc(N)nc(-c3oc4ccccc4c3C)n2)cc1,53.6,0.0103µM*,0.206µM*,u,0.058µM*,0.0065µM*
CCOC(=O)N1CCC(NC(=O)c2ccc3c(c2)N(Cc2cc(C)ccc2C)C(=O)c2ccccc2S3=O)CC1 (stereo unspecified),x,x,6.51µM*,x,18.4µM*,x
